This is part of a sample that, as a whole, favours compounds with a hit. Of some 83,000 tested, about 20% had one in any assay.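 Compound tested at a single concentration for 48 hours in 96-well plates; a percent growth value below 10 was scored as active.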 Unmarked numbers belong to inactive results. The source made the active and inactive calls.

Growth data for 33 compounds are collected here from PubChem BioAssay (NCI).

This assay deals with HOP-92 NSCLC. Briefly: NCI-60 one-dose screen, 48 h (100 = growth as untreated, 0 = no growth, -100 = all killed). To be noted: 10 µM unless noted.
With `CCOc1cc2ncc(C#N)c(Nc3ccc(F)c(Cl)c3)c2cc1NC(=O)/C=C/CN(C)C`, the growth was -30% (active). In the case of `CCN(CC)CCNC(=O)c1c(C)[nH]c(/C=C2\C(=O)Nc3ccc(F)cc32)c1C` it was 30.3%.

For the compound `COc1ccc2c(CCC(c3ccccc3)c3ccccc3)c3[n+](cc2c1OC)CCc1cc2c(cc1-3)OCO2`, the growth is -9.89% (active). Then `C[C@@H](Oc1cc(-n2cnc3ccc(CN4CCN(C)CC4)cc32)sc1C(N)=O)c1ccccc1C(F)(F)F`, with 21.7%.

Consider `CC(C)=CCc1cc2c(cc1O)C1=C(C(=O)C3=C(NCCS3(=O)=O)C1=O)C(C=C(C)C)O2` (stereo not drawn), for which the growth is 115%. Then `CC(N)C(Cc1ccc(Cl)cc1)c1ccc(Cl)cc1` (stereo not drawn), with 21.5%. Take `Clc1nc(Cl)c2ncn(CC#CCn3cnc4c(Cl)nc(Cl)nc43)c2n1`: the growth is -87.6% (active). In the case of `O=C(Cc1ccc(-c2ccc(OCCN3CCOCC3)cc2)cn1)NCc1ccccc1` it was 27.6%.

Consider `Cc1nc(NC(=O)N2CCC[C@H]2C(N)=O)sc1-c1ccnc(C(C)(C)C(F)(F)F)c1`, for which the growth is -4.57% (active).

For `COc1ccc2c(CCCc3ccc(Cl)cc3Cl)c3[n+](cc2c1OC)CCc1cc2c(cc1-3)OCO2`, the growth is 0.488% (active).

On to `COc1cc2nccc(Oc3ccc(NC(=O)C4(C(=O)Nc5ccc(F)cc5)CC4)cc3)c2cc1OC`, for which the growth was -36.9% (active). With `C=CCCCC(=O)CCC(=O)OCC1O[C@@H](O[C@@H]2C(O)[C@@H](OC(C)=O)C(C)O[C@H]2O[C@H](CC=C)CCCCC)C(O)[C@@H](OC(=O)/C(C)=C/C)[C@@H]1OC(=O)/C=C/c1ccccc1` (stereo partly drawn), the growth is 0.347% (active).

As to `O=c1[nH]ccc2c(S(=O)(=O)N3CCCNCC3)cccc12`, the growth was 30%. Then `CC1(C=O)NC(=O)NC1=O` (stereo not drawn), with 96.4%; and `Cc1ccc(NC(=O)c2ccc(CN3CC[C@H](N(C)C)C3)c(C(F)(F)F)c2)cc1Nc1nccc(-c2cncnc2)n1`, with -84.7% (active).

`O=C(Nc1cccc(Cl)c1)Nc1ncc(CCNc2ncnc3ccsc23)s1`: the growth is 40.9%.

As to `Cn1ccnc1C(=O)/C=C/c1ccc(CC(=O)Nc2ccc(Br)cc2)cc1`, the growth is 61.1%. Then `COc1cccc2cc(-c3nc(C4CCC(C(=O)O)CC4)n4ncnc(N)c34)[nH]c12` (stereo not drawn), with -14.5% (active); and `CNc1ncc2cc(-c3cc(NC(=O)NCCC(C)(C)C)c(F)cc3C)c(C)nc2n1`, with -44.3% (active); and `Cc1cc(C(=O)Nc2cc(Oc3ccc4nc(NC(=O)C5CC5)cn4n3)ccc2C)n(C)n1`, with -25.6% (active). `O=C(Cc1ccc(/C=C/C(=O)c2ncc[nH]2)cc1)Nc1ccc(Br)cc1`: the growth was 77.4%.

In the case of `CCCCN1CCCC[C@@H]1C(=O)N[C@H](C(=O)N(C)[C@H](CCc1nc(C(=O)N[C@@H](Cc2ccccc2)C[C@H](C)C(=O)OC)cs1)C(C)C)C(C)C`, the growth was 18.8%. Then `COc1cnc2c(c1)C(=O)c1c-2n(CCCN2CCC(N)CC2)c(=O)c2cc([N+](=O)[O-])ccc12`, with 67.1%; and `C=CC(=O)Nc1cc2c(Nc3ccc(F)c(Cl)c3)ncnc2cc1OCCCN1CCOCC1`, with -51.7% (active).

On to `NC(=O)c1c(OCc2c(F)cc(Br)cc2F)nsc1NC(=O)NCCCCN1CCCC1`, for which the growth is -1.17% (active).

On to `CCc1nc2ccc(Cc3ccc(C(=O)NO)cc3)cc2c(=O)n1CCc1ccccc1`, for which the growth is -29.5% (active).

Regarding `Cc1cc(N(CCNc2ccnc3cc(Cl)ccc23)Cc2ccc3c(c2)OCO3)nc(N2CCN(C)CC2)n1`, the growth is -10.2% (active). In the case of `O=C(Nc1cn[nH]c1-c1nc2ccc(CN3CCOCC3)cc2[nH]1)NC1CC1` it was -2.75% (active); in that of `O=C1CSC(c2c(F)cccc2Cl)N1NC(=O)C(O)(c1ccccc1)c1ccccc1` (stereo not drawn), 86.3%; in that of `O=C1C=CC2(NN=C(c3ccccc3)N2c2cccc(Cl)c2)C(Cl)=C1` (stereo not drawn), 84.5%.

Regarding `Cc1ccc(N=C2CSc3nnc(-c4csc5c4CCCC5)n3N2)cc1`, the growth was 67.7%.

`Cc1cc(-c2cc(OC(=O)c3ccccc3)ccc2Cl)cc2nnc(Nc3ccc(OCCN4CCCC4)cc3)nc12`: the growth was 40.8%. Then `Cc1cc(O)cc(-c2c(-c3ccnc(-c4cccnc4)c3)cnn2C)c1`, with 42.7%.
